Each structure is given as a SMILES string. Results filed as inconclusive are left out. Unmarked numbers belong to inactive results. Calls come from the whole dose curve; as a rule, active = well fitted activation curve with a large enough effect; inconclusive = small, poorly fitted or top-dose-only effect; inactive = flat fitted curve, though single readings scatter. Where a SMILES comes first, the peptide text is derived from it. The star is where a group is joined. Cbz = O=C(OCc1ccccc1)*; CH2Cl = ClC*

A short description of the assay: Primary redox qHTS assay for identification of artifact compounds. (AID 1845223).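 Note: 0% = DMSO and 100% = reference compound.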 The following applies: Amplex Red/HRP redox cycling with DTT, fluorescence; series mostly up to 53.8 µM; redox activity (% of DA3003): at the top concentration. A digest of the protocol: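 Redox-cycling detection via DTT (250 uM final) oxidation coupled to Amplex Red (25 uM)/HRP (250 mU/mL) in HBSS. 15 min preincubation plus 30 min after DTT, room temperature. Ex/Em 525/598 nm; 4-parameter Hill fit against DMSO and 10 uM DA3003.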
(Quantitative high-throughput screening tests each substance at several concentrations.)
On to `CC/C(C)=C/C(=O)OC1C(OC2(C)CCC3C(C4C(C)CCC42)C3(C)C)OC(C)C(O)C1O` (centres undefined), for which the “redox activity (% of DA3003)” value was 3.57% [at 25.6 µM].

In the case of `COc1cc2nc(N3CCN(C(=O)COc4c(OC)cccc4C(C)C)CC3)nc(N)c2cc1OC`, the “redox activity (% of DA3003)” value was 16.6%.

Take `CC(O)(C(=O)O)C1CCC2(C)C1CCC1(C)C2CCC2C3(C)CCC(O)C(C)(COC4OC(CO)C(O)C(O)C4O)C3CCC21C` (centres undefined): the “redox activity (% of DA3003)” value was 7.37% [at 25.6 µM].

With `Cc1cn2c(n1)Cc1ccc(Cl)cc1C(c1ccc(N)cc1)=N2`, the “redox activity (% of DA3003)” value was -5.04%.

Take `COC1CCN(c2cccc(-c3cc(NC(C)=O)nc(-n4nc(C)cc4C)n3)n2)CC1`: the “redox activity (% of DA3003)” value was 13%.

For the compound `CCC(C)CNCC(=O)N1CCc2sccc2C1COc1cccc(C)c1` (centres undefined), the “redox activity (% of DA3003)” value is 6.86%.

Take `C=CC(C)(O)CC/C=C(\C)C(=O)OC1C(O)C(CO)OC(OC(=O)C23CCC(C)(C)CC2C2=CCC4C5(C)CCC(OC6OC(COC7OCC(OC(C)=O)C(O)C7OC7OC(COC(C)=O)C(O)C(O)C7OC(C)=O)C(O)C(O)C6OC6OCC(O)C(O)C6O)C(C)(C)C5CCC4(C)C2(C)C(O)C3O)C1OC1OCC(OC2OCC(O)C(OC3OCC(O)C(O)C3O)C2O)C(O)C1O` (centres undefined): the redox activity (% of DA3003) was 4.4% [at 6.41 µM].

For `CC(C)C[C@H](NC(=O)CNC(=O)OCc1ccccc1)C(=O)N[C@@H](Cc1ccccc1)C(=O)CCl` (Cbz-Gly-Leu-Phe-CH2Cl), the “redox activity (% of DA3003)” value was 10.6%.

Turning to `C[C@@]12C(=O)N(c3ccc(C(=O)Nc4cccc5cccnc45)cc3)C(=O)[C@@H]1[C@@H]1C=C[C@H]2C1`, the “redox activity (% of DA3003)” value was 6.42%.

For the compound `CC(C)CCCCC(=O)N[C@@H](CO)C(=O)N[C@@H](CC(C)C)C(=O)[C@@]1(CO)CO1`, the “redox activity (% of DA3003)” value is -6.49%.

In the case of `C/C=C/C=C/C=C/C(=O)O[C@@H]1C=C2COC(=O)[C@]2(O)[C@@]2(C)CCCC(C)(C)[C@H]12`, the “redox activity (% of DA3003)” value is 19.7% [at 25.6 µM].

Take `O=C(NCC1(N2CCN(c3ccccc3)CC2)CCOCC1)c1cccnc1Sc1ccccc1`: the “redox activity (% of DA3003)” value was 17.6%.

As for `CCC(CC)(NC(=O)C(C)C)C(=O)N[C@@H](CCCN=C(N)N)C(=O)NC1(C(=O)NC(c2ccc(F)cc2)c2ccc(F)cc2)CCCC1`, the “redox activity (% of DA3003)” value is 10.4%.

Consider `OC[C@H]1O[C@@H](OC/C=C/c2ccc(O)cc2)[C@H](O)[C@@H](O)[C@@H]1O`, for which the “redox activity (% of DA3003)” value was -3.1%.

`CNS(=O)(=O)c1ccccc1Nc1nc(Nc2ccc(N3CCN(C)CC3)cc2OC)ncc1Br`: the “redox activity (% of DA3003)” value was 4.23%.

`C/C=C(/C)C(=O)O[C@H]1C=C(CO)C(=O)[C@H](OC(=O)/C(C)=C/CO)[C@H]1C(C)C`: the “redox activity (% of DA3003)” value is 8.78%.

Regarding `C=CS(=O)(=O)NC1CCN(C(=O)CNc2cc(I)c(Cl)cc2OC)CC1`, the “redox activity (% of DA3003)” value was -6.63%.

`CN1CCN(Cc2ccc(NC(=O)Cc3ccc(Oc4cc(NC(=O)C5CC5)ncn4)cc3)cc2C(F)(F)F)CC1`: the “redox activity (% of DA3003)” value was 4.6%.

Take `C[C@@H]1CCCN1CCc1cc2cc(-c3ccc(C#N)cc3)ccc2o1`: the “redox activity (% of DA3003)” value is -0.459%.

For `COc1ccc(S(=O)(=O)Nc2cc(Cl)cc(Cl)c2OC)cc1N1CCNCC1`, the “redox activity (% of DA3003)” value is 19.7%.

In the case of `CC(=O)O[C@@H]1[C@@H](OC(C)=O)[C@H](C)O[C@@H](O[C@H]2[C@@H]3C=CO[C@@H](O[C@@H]4O[C@H](CO)[C@@H](O)[C@H](O)[C@H]4O)[C@@H]3[C@@]3(CO)O[C@@H]23)[C@@H]1OC(=O)/C=C/c1ccccc1`, the “redox activity (% of DA3003)” value was 8.01% [at 25.6 µM].

For the compound `Fc1ccc(-c2nc(C3CCNCC3)sc2-c2ccnc(NC3CC3)n2)cc1`, the “redox activity (% of DA3003)” value was -2.23%.

In the case of `C#CCCCn1cc(-c2cccc3c2N[C@H](C)CC(=O)N3)cn1`, the “redox activity (% of DA3003)” value is -6.11%.

As for `O=C(Nc1ccc(Cl)cc1)c1ccccc1NCc1ccncc1`, the “redox activity (% of DA3003)” value was -0.03%.

As to `CCNC(=O)Nc1ccc(-c2nc3c(c(N4CCOCC4C)n2)CCN(C2COC2)C3)cc1` (centres undefined), the “redox activity (% of DA3003)” value was 8.36%.

With `COC1C=C(C)C(O)(CO)C2(C)CCCC(C)(C)C12` (centres undefined), the “redox activity (% of DA3003)” value was 6.5%.

As to `CCC(C)C(=O)O[C@H]1[C@@H](OC(=O)c2ccoc2)C[C@](C)(O)[C@]23OC(C)(C)[C@H](C[C@H](OC(=O)c4ccoc4)[C@]12COC(C)=O)[C@H]3OC(C)=O` (some centres undefined), the “redox activity (% of DA3003)” value is 10.2% [at 25.6 µM].

Regarding `C=C1C(=O)OC2/C=C(\CO)CC/C=C(\C=O)C(OC)C(OC(=O)C(C)CC)C12` (centres undefined), the “redox activity (% of DA3003)” value was -8.84% [at 25.6 µM].

As for `CCCn1ncc(CN2CCCC(C(=O)c3cccc(OC(C)C)c3)C2)c1C` (centres undefined), the “redox activity (% of DA3003)” value is 10.2%.

In the case of `N#Cc1cccc(C(=O)Nc2cc(-c3ccccc3)nn2-c2ccccc2)c1`, the “redox activity (% of DA3003)” value was -3.36%.

`COc1ccccc1OCCN1CC(COc2cccc3[nH]c4ccccc4c23)OCC1=O` (centres undefined): the “redox activity (% of DA3003)” value was 7.95%.

As for `CC1CCCC(O)CC(=O)c2c(O)cc(O)cc2CC(=O)O1` (centres undefined), the “redox activity (% of DA3003)” value was -8.32%.

With `Cc1cc(N2CCN(C(=O)Oc3ccc(-c4ccccc4)cn3)CC2)c2ccccc2n1`, the “redox activity (% of DA3003)” value is 1.56%.

Turning to `O=C(Nc1ccc(Cl)cc1)C1CCCN(C(=O)c2cccc(-c3ccco3)c2)C1` (centres undefined), the “redox activity (% of DA3003)” value was 0.149%.

The record behind these values is PubChem BioAssay (NCATS).
